Laboratory results as given in PubChem BioAssay AID1159580 (chemical genetic matrix, 2015).
Values joined by “and” are separate entries in the source; they are usually repeats but may differ in a detail not shown here. Identical values can stand only once. The campaign covered roughly 5,500 compounds. About 2,000 (36%) were called active. Inconclusive results (about 18%) are left out. The list shows a part of the results. A number with no mark means an inactive call. Cut-off read from the data, not from the text of the source: active = normalized growth mostly below about 0.91 (no sharp cut-off); inconclusive = no clear call, values can overlap the other calls; inactive = mostly above about 0.92.

Test: chemical genetic growth profiling, strain panel (AID 1159580);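 note: tested at 20 µM; growth read once vehicle control cultures reached saturation at 30 °C; 1 = growth at the plate median or of vehicle wells; lower values mean less growth of the strain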
Details: S. cerevisiae deletion strains, growth OD

COc1ccc2cc1Oc1ccc(cc1)C[C@H]1c3cc(c(OC)cc3CCN1C)Oc1c(OC)c(OC)cc3c1[C@H](C2)N(C)CC3
normalized growth (locus YAL013W, strain DEP1, active compounds read low): 1.01
normalized growth (locus YAL021C, strain ccr4, active compounds read low): 0.853 (active)
normalized growth (locus YAL026C, strain drs2, active compounds read low): 1
normalized growth (locus YAL030W, strain snc1, active compounds read low): 1.01
normalized growth (locus YBL061C, strain skt5, active compounds read low): 1.01
normalized growth (locus YBR009C, strain hhf1, active compounds read low): 0.982
normalized growth (locus YBR021W, strain FUR4, active compounds read low): 0.596 (active)
normalized growth (locus YBR023C, strain chs3, active compounds read low): 1.01
normalized growth (locus YBR171W, strain sec66, active compounds read low): 1.02
normalized growth (locus YBR229C, strain ROT2, active compounds read low): 1.01
normalized growth (locus YBR231C, strain swc5, active compounds read low): 0.988
normalized growth (locus YBR279W, strain paf1, active compounds read low): 0.998
normalized growth (locus YCL011C, strain gbp2, active compounds read low): 0.988
normalized growth (locus YCL016C, strain dcc1, active compounds read low): 0.968
normalized growth (locus YCL029C, strain bik1, active compounds read low): 1.03
normalized growth (locus YCL069W, strain vba3, active compounds read low): 1.01
normalized growth (locus YCR088W, strain abp1, active compounds read low): 1.01
normalized growth (locus YDL005C, strain med2, active compounds read low): 1
normalized growth (locus YDL035C, strain GPR1, active compounds read low): 0.977
normalized growth (locus YDL040C, strain nat1, active compounds read low): 1
normalized growth (locus YDL074C, strain BRE1, active compounds read low): 0.972
normalized growth (locus YDL101C, strain DUN1, active compounds read low): 1.01
normalized growth (locus YDL134C, strain PPH21, active compounds read low): 1.01
normalized growth (locus YDL185W, strain tfp1, active compounds read low): 1.01
normalized growth (locus YDL192W, strain arf1, active compounds read low): 0.997
normalized growth (locus YDR001C, strain nth1, active compounds read low): 1.02
normalized growth (locus YDR069C, strain doa4, active compounds read low): 0.733 (active)
normalized growth (locus YDR101C, strain arx1, active compounds read low): 1.01
normalized growth (locus YDR137W, strain rgp1, active compounds read low): 0.998
normalized growth (locus YDR150W, strain NUM1, active compounds read low): 1.01
normalized growth (locus YDR159W, strain sac3, active compounds read low): 1.02
normalized growth (locus YDR162C, strain NBP2, active compounds read low): 0.974
normalized growth (locus YDR195W, strain ref2): 1.02
normalized growth (locus YDR297W, strain sur2, active compounds read low): 1
normalized growth (locus YDR318W, strain mcm21, active compounds read low): 1
normalized growth (locus YDR334W, strain swr1, active compounds read low): 1.01
normalized growth (locus YDR335W, strain msn5, active compounds read low): 0.999
normalized growth (locus YDR388W, active compounds read low): 0.241 (active)
normalized growth (locus YDR392W, strain spt3, active compounds read low): 0.79
normalized growth (locus YDR502C, strain sam2, active compounds read low): 0.99
normalized growth (locus YEL003W, strain gim4, active compounds read low): 0.998
normalized growth (locus YEL037C, strain rad23, active compounds read low): 0.989
normalized growth (locus YEL061C, strain CIN8 (second series), active compounds read low): 1.01
normalized growth (locus YEL061C, strain CIN8, active compounds read low): 1.01
normalized growth (locus YER015W, strain faa2, active compounds read low): 0.997
normalized growth (locus YER016W, strain bim1, active compounds read low): 1
normalized growth (locus YER110C, active compounds read low): 1.03
normalized growth (locus YER111C, strain swi4, active compounds read low): 0.997
normalized growth (locus YER155C, strain BEM2 (second series), active compounds read low): 0.887
normalized growth (locus YER155C, strain BEM2, active compounds read low): 1.03
normalized growth (locus YER167W, strain BCK2, active compounds read low): 0.964
normalized growth (locus YFR010W, strain ubp6, active compounds read low): 0.854 (active)
normalized growth (locus YGL078C, strain dbp3, active compounds read low): 1.01
normalized growth (locus YGL086W, strain mad1, active compounds read low): 0.983
normalized growth (locus YGL167C, strain pmr1, active compounds read low): 1
normalized growth (locus YGL173C, strain kem1, active compounds read low): 1.02
normalized growth (locus YGL227W, strain vid30, active compounds read low): 0.997
normalized growth (locus YGL240W, strain doc1, active compounds read low): 1.01
normalized growth (locus YGL248W, strain PDE1, active compounds read low): 1
normalized growth (locus YGL253W, strain hxk2, active compounds read low): 1.01
normalized growth (locus YGR078C, strain PAC10, active compounds read low): 0.996
normalized growth (locus YGR135W, strain pre9, active compounds read low): 0.931
normalized growth (locus YGR229C, strain SMI1, active compounds read low): 0.993
normalized growth (locus YGR252W, strain gcn5, active compounds read low): 0.855
normalized growth (locus YHR013C, strain ard1, active compounds read low): 0.902
normalized growth (locus YHR027C, strain rpn1, active compounds read low): 1.02
normalized growth (locus YHR030C, strain SLT2, active compounds read low): 1.01 and 1
normalized growth (locus YHR079C, strain IRE1 (second series), active compounds read low): 1.01
normalized growth (locus YHR079C, strain IRE1, active compounds read low): 0.987
normalized growth (locus YHR094C, strain hxt1, active compounds read low): 1.02
normalized growth (locus YHR129C, strain ARP1, active compounds read low): 1.01
normalized growth (locus YHR142W, strain chs7, active compounds read low): 1.01
normalized growth (locus YHR200W, strain rpn10, active compounds read low): 0.989
normalized growth (locus YIL066C, strain RNR3, active compounds read low): 1
normalized growth (locus YIL073C, strain SPO22, active compounds read low): 1.31
normalized growth (locus YIL125W, strain kgd1, active compounds read low): 1.01
normalized growth (locus YIR030C, strain dcg1, active compounds read low): 1.02
normalized growth (locus YJL092W, strain hpr5, active compounds read low): 1.01
normalized growth (locus YJL095W, strain BCK1 (second series), active compounds read low): 1.02
normalized growth (locus YJL095W, strain BCK1, active compounds read low): 1.02 and 1.06
normalized growth (locus YJL115W, strain asf1, active compounds read low): 1.01
normalized growth (locus YJL129C, strain trk1, active compounds read low): 1.01
normalized growth (locus YJL134W, strain LCB3, active compounds read low): 1.02
normalized growth (locus YJL154C, strain vps35, active compounds read low): 1
normalized growth (locus YJL164C, strain tpk1, active compounds read low): 0.986
normalized growth (locus YJL166W, strain qcr8, active compounds read low): 0.984
normalized growth (locus YJL168C, strain set2, active compounds read low): 1.01
normalized growth (locus YJL187C, strain SWE1 (second series), active compounds read low): 1
normalized growth (locus YJR043C, strain POL32, active compounds read low): 0.996
normalized growth (locus YJR066W, strain TOR1, active compounds read low): 0.955
normalized growth (locus YJR075W, strain HOC1, active compounds read low): 0.924
